# Laboratory results from PubChem BioAssay (Tox21).
# Inconclusive results are not listed. Unmarked numbers belong to inactive results. The source made the active and inactive calls. Calls come from the whole dose curve.
# Molecular target: 5-hydroxytryptamine receptor 2A (Homo sapiens) (UniProt P28223)
# Experiment: 5-hydroxytryptamine receptor 2A (HTR2A) small molecule antagonists, cell-based qHTS assay (AID 1963586); note: nearly all actives have a fitted effect of over 45% in size
# Settings: HTR2A-CHO cells, DOI-induced calcium flux, fluorescence; series mostly up to 61.5 µM; activity, negative = inhibition: at the top concentration
# Text: National Center for Advancing Translational Sciences [NCATS]
# Division of Preclinical Innovation [DPI]
# U.S. Environmental Protection Agency [EPA]
# National Institutes of Environmental Health Sciences [NIEHS]
# National Toxicology Program [NTP]
# U.S. Food and Drug Administration [FDA]
# The HTR2A receptor is a subtype of the 5-HT2 receptor that belongs to the serotonin receptor family and is a G protein-coupled receptor (GPCR). The HTR2A-CHO cell line stably expressing human 5-hydroxytryptamine receptor 2A (HTR2A) can be used for screening antagonists of interactions between 5-HT2 and its ligands. The HTR2A-CHO calcium flux assay is a homogeneous fluorescence-based assay for detecting the intracellular calcium level using FDSS kinetic plate reader system.
# Tox21 Assay Protocol Summary:
# HTR2A-CHO cells were dispensed at 2000 cells/3uL/well in 1536-well black-clear bottom plates using a Multidrop Dispenser. After the assay plates were incubated at a 37 C/5% CO2 incubator for 18 h, 3 uL of Dye Loading Buffer was transferred to the assay plate by a Flying Reagent Dispenser. The assay plates were incubated at 37 C for 1h. For antagonist mode, 23 nL of compounds dissolved in DMSO, positive controls or DMSO only was transferred to the assay plate by a pin tool. After 5 min incubation at room temperature, 1.5 uL of 4-Iodo-2,5-dimethoxy-alpha-methylbenzeneethanamine hydrochloride (DOI) at 4nM was added to each well. The fluorescence intensity in the plates was measured using FDSS 7000EX kinetic plate reader for 3 min at 1 sec intervals.
# % is set by controls: 0 for no effect and ±100 for the full control effect; potency is the fitted concentration of half-maximal effect.
# Chain of 5-hydroxytryptamine receptor 2A (Homo sapiens) (P28223 whole entry, looked up): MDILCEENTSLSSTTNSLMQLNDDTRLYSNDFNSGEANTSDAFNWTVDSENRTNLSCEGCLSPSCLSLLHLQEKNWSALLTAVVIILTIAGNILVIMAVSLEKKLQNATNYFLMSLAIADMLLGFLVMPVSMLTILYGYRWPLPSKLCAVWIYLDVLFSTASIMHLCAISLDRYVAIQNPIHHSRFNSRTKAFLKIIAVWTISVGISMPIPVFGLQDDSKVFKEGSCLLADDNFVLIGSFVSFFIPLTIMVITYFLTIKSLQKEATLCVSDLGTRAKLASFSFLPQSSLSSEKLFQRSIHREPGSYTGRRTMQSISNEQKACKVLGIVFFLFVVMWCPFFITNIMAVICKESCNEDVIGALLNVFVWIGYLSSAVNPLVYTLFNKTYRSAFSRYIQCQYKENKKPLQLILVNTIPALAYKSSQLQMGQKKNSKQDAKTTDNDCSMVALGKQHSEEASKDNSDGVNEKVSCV
Compound,"activity, negative = inhibition",Potency
CC1CCC(C(C)(C)S)C(=O)C1 (stereo not given),4.51%,
C=COCCCC,-7.35%,
CCOC(=O)CN,6.31%,
O=c1[nH][nH]c(=O)c2cc([N+](=O)[O-])ccc12,2.26%,
CC(C)S,-4.52%,
Nc1c(S(=O)(=O)O)cc(Br)c2c1C(=O)c1ccccc1C2=O,,inactive
OCCCC1CCCCC1,-3.62%,
NS(=O)(=O)c1ccc(N2CCCCS2(=O)=O)cc1,2.09% [at 28.5 µM],
CC(CO)CO,5.8%,
CC1OC1C1CCC2(C)OC2C1 (stereo not given),3.25%,
CCC(C)S (stereo not given),36.9% [at 2.12 µM],
C/C=C/C(=O)C1=C(C)C=CCC1(C)C,1.5%,
Cc1ccccc1N=O,31.9%,
CC(CCO)CCc1ccccc1 (stereo not given),1.15%,
CC(C)(C)c1ccc(C=O)cc1,50.9%,
NC(=O)c1ccc([N+](=O)[O-])cc1,0.519%,
Cn1cnc2c1c(=O)[nH]c(=O)n2C,10.1% [at 28.5 µM],
CS(=O)(=O)O,30.2%,
CCCCCCCCCCCCCCC(=O)O,-5.24%,
O=c1[nH]c2cc(C(F)(F)F)c(N3CCOCC3)cc2n(CP(=O)(O)O)c1=O,3.28% [at 28.5 µM],

Compound,"activity, negative = inhibition",Potency
CCC(C)C1N=C(C)C(C)S1 (stereo not given),0.586%,
O=C(CCCN1CCC(O)(c2cccc(C(F)(F)F)c2)CC1)c1ccc(F)cc1,,0.365 µM (active)
NCCNCCO,40.1%,
Cc1ccc(S(=O)(=O)NC2CCCCC2)cc1,-14.7%,
CN(C)CCCNCCC#N,-2.8%,
O=C(O)c1ccc(CO)o1,-0.962%,
O=Cc1ccc([N+](=O)[O-])cc1,4.55%,
O=C(O)c1cc2ccccc2cc1O,,inactive
Cc1ccc2oc(=O)ccc2c1,,inactive
O=C(Cl)c1ccccc1[N+](=O)[O-],-10.9%,
CCCCCCCCCCCCI,0.107%,
CNC(=O)c1c(I)c(NC(C)=O)c(I)c(C(=O)O)c1I,-0.638% [at 28.5 µM],
COc1cc(N)c(Cl)cc1C(=O)NC1CCN(Cc2ccccc2)CC1,,1.83 µM (active)
CC(=O)N[C@@H](Cc1ccc(O)cc1)C(=O)O,42.8% [at 28.5 µM],
O=P(O)(O)O,,inactive
C[Si](C)(C)Cl,1.48%,
O=CC1CC1,13.4%,
Cc1nc2ccccc2s1,-18.1%,
C=COCCOCCOCCOC=C,4.56%,
Oc1c(Cl)ccc(Cl)c1Cl,,inactive
